The record followed here is PubChem BioAssay (NCATS).

Inconclusive results are not listed. A number with no mark means an inactive call. Calls of active or inactive are those of the source. Calls come from the whole dose curve; as a rule, active = well fitted inhibition curve with a large enough effect; inconclusive = small, poorly fitted or top-dose-only effect; inactive = flat fitted curve, though single readings scatter.
Potency is the fitted concentration of half-maximal effect.

One experiment relates to CP211. As to the kind of experiment: qHTS profiling for inhibitors of Plasmodium falciparum proliferation (AID 504749).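 For activity, negative = inhibition: 0% = DMSO vehicle and full inhibition = artemisinin control.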 Note: nearly all actives have a fitted effect of over 60% in size. The settings on record: P. falciparum in erythrocytes, SYBR Green DNA, 72 h; series mostly up to 28.7 µM; activity, negative = inhibition: at the top concentration. The gist of the method:
(§1)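 Each compound contacts P. falciparum-infected red blood cells for 72 h at 37 C; lysis buffer (Tris, EDTA, saponin, Triton X, SYBR Green I) is added and fluorescence measured next morning; values normalized to controls.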
In general terms: qHTS replaces the single test concentration by a dilution series.
Turning to `CN(C)[C@H]1C(=O)C(C(=O)NCN2CCCC2)=C(O)[C@]2(O)C(=O)C3=C(O)c4c(O)cccc4[C@](C)(O)[C@H]3C[C@H]12`, the “activity, negative = inhibition” value is 0.17%.
Same read-out and setting: the same measure for `C[C@]12CC[C@H]3c4ccc(O)cc4CC[C@@H]3[C@H]1CC[C@@H]2OC(=O)CCC1CCCC1`: -2.79%; for `Cc1cn([C@H]2C[C@H](N=[N+]=[N-])[C@H](CO)O2)c(=O)[nH]c1=O`: -0.239%.
On to `O=C(O)[C@@H](S)[C@H](S)C(=O)O`, for which the Potency is 6.75 µM (active).
With `CC(C)(C)NC[C@@H](O)c1ccc(O)c(CO)n1`, the “activity, negative = inhibition” value was 1.18%.
For the compound `NS(=O)(=O)c1cc2c(cc1Cl)N[C@H](Cc1ccccc1)NS2(=O)=O`, the “activity, negative = inhibition” value was 0.641%.

The subject of the next experiment is CP215. The experiment is described as above. To be noted: P. falciparum in erythrocytes, SYBR Green DNA, 72 h; series mostly up to 28.7 µM; activity, negative = inhibition: at the top concentration. The gist of the method:
as §1
Regarding `CN(C)[C@H]1C(=O)C(C(=O)NCN2CCCC2)=C(O)[C@]2(O)C(=O)C3=C(O)c4c(O)cccc4[C@](C)(O)[C@H]3C[C@H]12`, the “activity, negative = inhibition” value was 1.61%.
Still for that read-out and setting: the same measure for `C[C@]12CC[C@H]3c4ccc(O)cc4CC[C@@H]3[C@H]1CC[C@@H]2OC(=O)CCC1CCCC1`: -5.56%; for `Cc1cn([C@H]2C[C@H](N=[N+]=[N-])[C@H](CO)O2)c(=O)[nH]c1=O`: 1.89%.
Turning to `O=C(O)[C@@H](S)[C@H](S)C(=O)O`, the Potency is 9.53 µM (active).
Turning to `CC(C)(C)NC[C@@H](O)c1ccc(O)c(CO)n1`, the “activity, negative = inhibition” value is 1.67%.
As for `NS(=O)(=O)c1cc2c(cc1Cl)N[C@H](Cc1ccccc1)NS2(=O)=O`, the “activity, negative = inhibition” value is -4.65%.

The next experiment has as its system CP217. The experiment is described as above. To be noted: P. falciparum in erythrocytes, SYBR Green DNA, 72 h; series mostly up to 28.7 µM; activity, negative = inhibition: at the top concentration. The gist of the method: as §1
Turning to `CN(C)[C@H]1C(=O)C(C(=O)NCN2CCCC2)=C(O)[C@]2(O)C(=O)C3=C(O)c4c(O)cccc4[C@](C)(O)[C@H]3C[C@H]12`, the “activity, negative = inhibition” value was -2.61%.
Consider `C[C@]12CC[C@H]3c4ccc(O)cc4CC[C@@H]3[C@H]1CC[C@@H]2OC(=O)CCC1CCCC1`, for which the “activity, negative = inhibition” value was -6.53%.
For `Cc1cn([C@H]2C[C@H](N=[N+]=[N-])[C@H](CO)O2)c(=O)[nH]c1=O`, the “activity, negative = inhibition” value was 7.52%.
On to `O=C(O)[C@@H](S)[C@H](S)C(=O)O`, for which the Potency was 6.31 µM (active).
`CC(C)(C)NC[C@@H](O)c1ccc(O)c(CO)n1`: the “activity, negative = inhibition” value is 3.53%.
Consider `NS(=O)(=O)c1cc2c(cc1Cl)N[C@H](Cc1ccccc1)NS2(=O)=O`, for which the “activity, negative = inhibition” value is 1.51%.

The next experiment deals with CP237. The description is as above. To be noted: P. falciparum in erythrocytes, SYBR Green DNA, 72 h; series mostly up to 28.7 µM; activity, negative = inhibition: at the top concentration. The gist of the method:
as §1
In the case of `CN(C)[C@H]1C(=O)C(C(=O)NCN2CCCC2)=C(O)[C@]2(O)C(=O)C3=C(O)c4c(O)cccc4[C@](C)(O)[C@H]3C[C@H]12`, the “activity, negative = inhibition” value is -4.84%.
`C[C@]12CC[C@H]3c4ccc(O)cc4CC[C@@H]3[C@H]1CC[C@@H]2OC(=O)CCC1CCCC1`: the Potency was 8.91 µM (active).
Turning to `Cc1cn([C@H]2C[C@H](N=[N+]=[N-])[C@H](CO)O2)c(=O)[nH]c1=O`, the “activity, negative = inhibition” value was 3.77%.
In the case of `O=C(O)[C@@H](S)[C@H](S)C(=O)O`, the Potency is 7.08 µM (active).
On to `CC(C)(C)NC[C@@H](O)c1ccc(O)c(CO)n1`, for which the “activity, negative = inhibition” value was 2.01%.
On to `NS(=O)(=O)c1cc2c(cc1Cl)N[C@H](Cc1ccccc1)NS2(=O)=O`, for which the “activity, negative = inhibition” value was -1.36%.

A further experiment has as its system CP238. The experiment is described as above. To be noted: P. falciparum in erythrocytes, SYBR Green DNA, 72 h; series mostly up to 28.7 µM; activity, negative = inhibition: at the top concentration. The gist of the method:
as §1
Consider `CN(C)[C@H]1C(=O)C(C(=O)NCN2CCCC2)=C(O)[C@]2(O)C(=O)C3=C(O)c4c(O)cccc4[C@](C)(O)[C@H]3C[C@H]12`, for which the “activity, negative = inhibition” value is 3.71%.
On the same count and under the same terms, the same measure for `C[C@]12CC[C@H]3c4ccc(O)cc4CC[C@@H]3[C@H]1CC[C@@H]2OC(=O)CCC1CCCC1`: -0.44%; for `Cc1cn([C@H]2C[C@H](N=[N+]=[N-])[C@H](CO)O2)c(=O)[nH]c1=O`: 10.3%.
On to `O=C(O)[C@@H](S)[C@H](S)C(=O)O`, for which the Potency is 12.6 µM (active).
Regarding `CC(C)(C)NC[C@@H](O)c1ccc(O)c(CO)n1`, the “activity, negative = inhibition” value was 2.65%.
Still for that read-out and setting: the same measure for `NS(=O)(=O)c1cc2c(cc1Cl)N[C@H](Cc1ccccc1)NS2(=O)=O`: 3.93%.

In the next experiment the test system is CP247. The description is as above. The settings on record: P. falciparum in erythrocytes, SYBR Green DNA, 72 h; series mostly up to 28.7 µM; activity, negative = inhibition: at the top concentration. The gist of the method:
as §1
Regarding `CN(C)[C@H]1C(=O)C(C(=O)NCN2CCCC2)=C(O)[C@]2(O)C(=O)C3=C(O)c4c(O)cccc4[C@](C)(O)[C@H]3C[C@H]12`, the “activity, negative = inhibition” value was 0.572%.
With `C[C@]12CC[C@H]3c4ccc(O)cc4CC[C@@H]3[C@H]1CC[C@@H]2OC(=O)CCC1CCCC1`, the “activity, negative = inhibition” value is -1.26%.
Take `Cc1cn([C@H]2C[C@H](N=[N+]=[N-])[C@H](CO)O2)c(=O)[nH]c1=O`: the “activity, negative = inhibition” value was 11.3%.
On to `O=C(O)[C@@H](S)[C@H](S)C(=O)O`, for which the Potency was 7.94 µM (active).
Take `CC(C)(C)NC[C@@H](O)c1ccc(O)c(CO)n1`: the “activity, negative = inhibition” value was 9.64%.
Same read-out and setting: the same measure for `NS(=O)(=O)c1cc2c(cc1Cl)N[C@H](Cc1ccccc1)NS2(=O)=O`: 2.25%.

In the next experiment the test system is CP250. Described as above. The settings on record: P. falciparum in erythrocytes, SYBR Green DNA, 72 h; series mostly up to 28.7 µM; activity, negative = inhibition: at the top concentration. The gist of the method:
as §1
In the case of `CN(C)[C@H]1C(=O)C(C(=O)NCN2CCCC2)=C(O)[C@]2(O)C(=O)C3=C(O)c4c(O)cccc4[C@](C)(O)[C@H]3C[C@H]12`, the “activity, negative = inhibition” value is 0.284%.
Turning to `C[C@]12CC[C@H]3c4ccc(O)cc4CC[C@@H]3[C@H]1CC[C@@H]2OC(=O)CCC1CCCC1`, the “activity, negative = inhibition” value is -1.65%.
As for `Cc1cn([C@H]2C[C@H](N=[N+]=[N-])[C@H](CO)O2)c(=O)[nH]c1=O`, the “activity, negative = inhibition” value was 12%.
Turning to `O=C(O)[C@@H](S)[C@H](S)C(=O)O`, the Potency is 7.08 µM (active).
For the compound `CC(C)(C)NC[C@@H](O)c1ccc(O)c(CO)n1`, the “activity, negative = inhibition” value is 0.489%.
On the same count and under the same terms, the same measure for `NS(=O)(=O)c1cc2c(cc1Cl)N[C@H](Cc1ccccc1)NS2(=O)=O`: -3.71%.

The next experiment concerns CP252. The description is as above. The settings on record: P. falciparum in erythrocytes, SYBR Green DNA, 72 h; series mostly up to 28.7 µM; activity, negative = inhibition: at the top concentration. The gist of the method:
as §1
`CN(C)[C@H]1C(=O)C(C(=O)NCN2CCCC2)=C(O)[C@]2(O)C(=O)C3=C(O)c4c(O)cccc4[C@](C)(O)[C@H]3C[C@H]12`: the “activity, negative = inhibition” value was 4.27%.
Turning to `C[C@]12CC[C@H]3c4ccc(O)cc4CC[C@@H]3[C@H]1CC[C@@H]2OC(=O)CCC1CCCC1`, the “activity, negative = inhibition” value was -8.62%.
For the compound `Cc1cn([C@H]2C[C@H](N=[N+]=[N-])[C@H](CO)O2)c(=O)[nH]c1=O`, the “activity, negative = inhibition” value was 5.67%.
For the compound `O=C(O)[C@@H](S)[C@H](S)C(=O)O`, the Potency was 10 µM (active).
In the case of `CC(C)(C)NC[C@@H](O)c1ccc(O)c(CO)n1`, the “activity, negative = inhibition” value is -1.49%.
As for `NS(=O)(=O)c1cc2c(cc1Cl)N[C@H](Cc1ccccc1)NS2(=O)=O`, the “activity, negative = inhibition” value was -2.93%.
